Several values for one entry are separate records, joined by “and”; a condition that tells them apart may be missing. Equal values may be shown once. This is part of a sample that, as a whole, favours compounds with a hit. Of some 83,000 tested, about 20% had one in any assay.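 Compound tested at a single concentration for 48 hours in 96-well plates; a percent growth value below 10 was scored as active.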 Activity calls are given as the source filed them.

The experiment deals with MDA-MB-468 breast. In words: NCI-60 one-dose screen, 48 h (100 = growth as untreated, 0 = no growth, -100 = all killed). Conditions: 10 µM unless noted.
On to `Cc1ccc(N)cc1S(=O)(=O)O`, for which the growth was 127% (inactive) and 110% (inactive).
On to `CNc1nc(S(=O)c2ccc(C#N)cc2)nc2ccccc12` (stereo not given), for which the growth was -4.09% (active).
In the case of `COc1cc(C2CC(c3cccc(Nc4ccncc4)c3)=NN2C(C)=O)cc(OC)c1OC` (stereo not given) it was 86.6% (inactive); in that of `c1ccc(-c2n[nH]c(-c3ccccn3)n2)nc1`, 100% (inactive); in that of `COc1cccc(C(=O)OCC(O)C(=O)NC23CC4CC(CC(C4)C2)C3)c1` (stereo not given), 88% (inactive).
On to `C=CCn1c(SCC(=O)c2ccc(Br)cc2)nnc1-c1c[nH]c2ccccc12`, for which the growth is 86.9% (inactive).
In the case of `Cc1nn(-c2ccc(Br)cc2)c2nc3[nH]c(=O)[nH]c(=O)c3nc12` it was 116% (inactive); in that of `CCCCC/C=C/C/C=C/CCCCCCCC1=NC(C)(C)CN1C(C)C`, -42.8% (active).
Consider `O=c1c2cc(Br)cc(Br)c2nc(-c2ccc(Cl)cc2)n1/N=C\c1ccccc1F`, for which the growth was 79.1% (inactive).
For `O=C1Nc2ccccc2/C1=N/c1nc(-c2ccc(Cl)cc2)cs1` the value was 59% (inactive); for `C#C[C@]1(O)CC[C@H]2[C@@H]3CC=C4c5nc(Nc6ccc(OC)cc6OC)sc5CC[C@]4(C)[C@H]3CC[C@@]21C`, -6.78% (active).
For `NC(N)=NC(N)=NCCCc1ccco1` the value was 107% (inactive).
In the case of `O=C(O)CC(C(=O)O)/C(=C\c1ccccc1)c1ccccc1` (stereo not given) it was 88.1% (inactive); in that of `O=C1Nc2ccccc2/C1=C/C(=O)c1ccc(N2CCCC2)cc1`, 5.3% (active).
As for `CSC1=Nc2c(c(C)c(-c3ccccc3)n2CCCC(=O)O)C2=NC(=O)C[C@H](C)N12`, the growth was 83.7% (inactive).
On to `CCCCCCNC(=O)Oc1ccc(/C(=C(/CC)Cc2ccccc2)c2ccc(OCCCN(C)C)cc2)cc1`, for which the growth was 89.5% (inactive).
In the case of `OC(c1cc2ccc(C(F)(F)F)cc2c2cc(C(F)(F)F)ccc12)C1CCCCN1` (stereo not given) it was -74% (active).
In the case of `O=C(Cc1ccc(/C=C/C(=O)c2ncc[nH]2)cc1)Nc1cc(C(F)(F)F)cc(C(F)(F)F)c1` it was 65.3% (inactive); in that of `CCCCNc1cc(C(=O)O)cc(S(N)(=O)=O)c1Oc1ccccc1`, 94.1% (inactive); in that of `O=C1/C(=C/c2ccc(Cl)cc2)SC(=Nc2ccc(Cl)cc2)N1Cc1nc2ccccc2[nH]1`, 78.6% (inactive).
In the case of `COc1cc2c(c(OC)c1OC)C(=O)CC(c1cccc(NC(=O)c3ccc(C#N)cc3)c1)O2` (stereo not given) it was 48.8% (inactive); in that of `CN(Cc1ccccc1)c1nc(Cl)c(C2CC(c3ccc(Cl)cc3)=NN2c2cc(Cl)cc(Cl)c2)s1` (stereo not given), 101% (inactive).
For the compound `O=C(NC[C@H](O)CN1CCc2ccccc2C1)c1cc(NC2COC2)ncn1`, the growth was 115% (inactive).
For `O=C(COc1ccc(-c2nc3cc(Cl)c(Cl)cc3[nH]2)cc1)N=Nc1c(O)[nH]c2ccc(Cl)cc12`, the growth is 68.5% (inactive).
In the case of `COc1ccc(CN2C(=O)/C(=C\c3cc(OC)c(OC)c(OC)c3)c3ccccc32)cc1` it was 5.64% (active); in that of `CC(Cl)(CCl)CS(=O)(=O)c1ccc(Cl)cc1` (stereo not given), 104% (inactive); in that of `Cn1c2ccccc2c2ccccc21`, 101% (inactive).
For `C[C@@H](C[C@H](CCO)c1ccccc1)c1ccc2ccccc2c1` the value was -54.1% (active); for `O=C1/C(=C/c2ccc(Cl)cc2)COc2ccc(O)cc21`, 85.1% (inactive); for `O=C(c1cccc(C(=O)c2ccc3c4c(cccc24)C(=O)N(c2ccccc2)C3=O)c1)c1ccc2c3c(cccc13)C(=O)N(c1ccccc1)C2=O`, 91.3% (inactive).
In the case of `O=C(CCCOc1ccc(Br)cc1)Nc1ncc(Cc2ccc(F)cc2)s1` it was 57% (inactive).
Turning to `CN(C)c1ncnc2c1ccn2C1OC(CO)C(O)C1O` (stereo not given), the growth was -64.3% (active).
In the case of `CCC(CC)COC(=O)c1ccc(O)c(O)c1` it was 80.6% (inactive); in that of `N/C(=N\O)c1cn(C2OC(CO)C(O)C2O)c2ncnc(N)c12` (stereo not given), -23.4% (active); in that of `C1=NCCc2ccccc21`, 109% (inactive).
For `CCCCCCNC(=O)Oc1ccc(/C(=C(/C)c2ccc(OC)cc2)c2ccc(OCCN3CCCCCC3)cc2)cc1` the value was 1.03% (active).
In the case of `CN(C)c1ccc(-c2nc(-c3ccccc3)c(-c3ccccc3)[nH]2)cc1` it was 114% (inactive); in that of `O=C(NCCNc1nccc(-n2ccc3cccnc32)n1)c1ccc(C(F)(F)F)cc1`, 110% (inactive); in that of `C[C@H](Nc1ncnc2ccc(-c3cnc(Cl)c(NS(C)(=O)=O)c3)cc12)c1ccccc1`, -62.4% (active).
Consider `N#C/C(=C\c1ccccc1Cl)c1cc2ccccc2[nH]1`, for which the growth is 58.1% (inactive).

For the origin of these results see PubChem BioAssay (NCI).
